# Results reported in publication PMC5540273 (PLoS ONE, 2017).
# Legend:
# Conditions in all cases: concentration: 1 μM, replicates: in singlicate; n = 1
# PKAC-alpha = test system: T1, PKAC-alpha
# T1 construct: gene PRKACA
# PKAC-beta = test system: T2, PKAC-beta
# T2 construct: gene PRKACB
# PKMYT1 = test system: PKMYT1
# PKN1 = test system: PKN1
# PKN2 = test system: PKN2
# PLK1 = test system: PLK1
# PLK2 = test system: PLK2
# PLK3 = test system: PLK3
# PLK4 = test system: PLK4
# PRKCD = test system: PRKCD
# PRKCE = test system: PRKCE
# PRKCH = test system: PRKCH
# PRKCI = test system: PRKCI
# PRKCQ = test system: PRKCQ
# PRKD1 = test system: PRKD1
# PRKD2 = test system: PRKD2
# PRKD3 = test system: PRKD3
# PRKG1 = test system: PRKG1
# PRKG2 = test system: PRKG2
# PRKR = test system: T3, PRKR
# T3 construct: gene EIF2AK2
# 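Further: KINOMEscan kinase panel screen.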
SMILES,%Inh (PKAC-alpha) [%],%Inh (PKAC-beta) [%],%Inh (PKMYT1) [%],%Inh (PKN1) [%],%Inh (PKN2) [%],%Inh (PLK1) [%],%Inh (PLK2) [%],%Inh (PLK3) [%],%Inh (PLK4) [%],%Inh (PRKCD) [%],%Inh (PRKCE) [%],%Inh (PRKCH) [%],%Inh (PRKCI) [%],%Inh (PRKCQ) [%],%Inh (PRKD1) [%],%Inh (PRKD2) [%],%Inh (PRKD3) [%],%Inh (PRKG1) [%],%Inh (PRKG2) [%],%Inh (PRKR) [%]
COc1cccc(C2=C(N(C)c3ccccc3)C(=O)NC2=O)c1 [SB-334865],0,0,1,0,0,0,0,0,17,0,25,5,7,0,6,0,10,0,0,0
CCCNC(=O)Nc1ccc(Oc2ncnc3ccn(C)c23)cc1,0,0,0,0,0,0,28,15,18,33,3,13,0,22,0,0,0,0,0,0
CCCC(=O)Nc1n[nH]c2ncc(-c3cccc4ccccc34)cc12 [SB-642057],0,0,22,19,0,0,0,1,13,0,16,16,15,0,0,14,0,7,0,29
Nc1n[nH]c2nnc(-c3ccccc3)c(-c3ccccc3)c12 [GW554060],0,16,0,20,3,8,0,0,0,3,15,14,16,12,0,0,17,0,0,0
COc1cc2nccc(Nc3cccc(Oc4ccccc4)c3)c2cc1OC.Cl [GW284543],0,10,0,0,0,0,0,0,0,5,0,0,18,1,0,0,31,3,0,0
OCCCNc1nccc(-c2c(-c3cccc(C(F)(F)F)c3)nn3cc(C(F)(F)F)ccc23)n1 [GW630813],0,0,0,0,0,0,0,0,12,0,7,10,0,0,22,10,0,0,0,8
COc1cc2nccc(Nc3ccc(OCc4ccc(NC(C)=O)cc4)cc3)c2cc1OC.Cl [GW440135],0,0,0,44,0,12,0,0,0,11,10,14,0,0,0,11,2,10,0,0
CCS(=O)(=O)c1ccc(OC)c(Nc2ncc(-c3ccc(F)cc3)o2)c1.Cl [GW591947],0,14,7,0,15,0,0,0,0,2,0,18,11,0,0,0,0,45,0,0
O=C(NCCNc1ccnc(Nc2ccc(F)cc2)n1)Nc1ccc2c(c1)OCO2 [GSK1379882],0,0,0,23,0,4,0,0,4,0,13,16,0,3,0,7,0,0,0,9
CCS(=O)c1ccc(-c2coc3ccc(-c4nnc(C)o4)cc23)cc1 (stereo not drawn),0,18,0,0,16,0,0,14,5,4,0,0,0,14,0,0,0,21,9,0
COc1cc2ncn(-c3cc(OCc4ccc(S(C)(=O)=O)cc4)c(C(N)=O)s3)c2cc1OC [GW869979],0,0,0,8,0,98.3,98.9,92.3,3,0,20,0,12,0,0,0,18,0,0,0
CCC(=O)c1c(-c2ccccc2)c2cc(Cl)ccc2c(=O)n1Cc1cc(S(C)(=O)=O)n(CCC(C)(C)O)n1,0,0,0,0,0,0,0,8,24,0,0,3,23,37,1,4,0,0,21,0
Cc1nn2c(=O)cc(N3CCOCC3)nc2n1Cc1cccc(Cl)c1Cl [GSK2342769],7,7,1,36,0,5,0,0,0,0,0,21,5,19,20,0,16,0,0,0
COc1cc(Nc2nccc(N3CCC(NC(=O)C4COc5ccccc5O4)C3)n2)cc(OC)c1OC (stereo not drawn) [GSK1379761],4,0,5,0,7,13,0,0,9,18,3,4,0,0,0,10,0,0,3,13
O=c1cc(N2CCOCC2)nc2n(Cc3ccc(F)c(Cl)c3)ccn12 [GSK2297099],0,0,10,11,0,54,0,6,0,0,0,12,0,26,0,0,12,0,0,15
COc1cccc(C2=C(Nc3cccc(C(=O)O)c3)C(=O)NC2=O)c1 [SB-390770],0,0,11,22,0,6,0,0,10,29,15,28,100,11,0,0,0,0,0,0
Cc1nnc(-c2ccc3ncn(-c4ccc(S(C)=O)cc4)c3c2)o1 (stereo not drawn),12,0,0,0,0,0,0,9,14,0,3,4,0,3,0,35,0,0,13,0
FC(F)(F)c1ccc(-c2ncn(CCCN3CCOCC3)c2-c2ccncc2)cc1 [SB-217780],0,10,0,43,48,5,0,0,3,87,35,0,19,30,0,0,0,29,25,0
Cc1ccc(Oc2ccc(Nc3ncnc4cc[nH]c34)cc2C)cn1,19,0,8,50,0,50,12,11,20,5,0,27,7,9,0,2,8,0,23,8
COc1cccc(-n2cnc3c(N)ncnc32)c1 [SKF-97416],11,20,10,0,24,58,43,18,21,6,33,0,25,1,0,0,0,19,14,13
C[C@@H]1CC[C@H](C(=O)NC2CCCCC2)CN1c1cc(-c2ccc3c(N)n[nH]c3c2)nc(N)n1 [GSK2291363],32,18,6,0,0,8,0,0,0,8,14,34,37,34,0,12,26,17,0,14
